# Test results from PubChem BioAssay (EPA / NIEHS).
# The source holds several records for some structures; these can differ, active in one and inactive in another. Calls of active or inactive are those of the source. The calls were made as follows: active = hit-call score of the fitted dose curve at least 0.9, where 1 is the maximum; inactive = score below 0.9.
# How the values were obtained:
# [1] = ATG_GLI_CIS: Attagene CIS-FACTORIAL HepG2 Assay for human Zinc Finger Protein GLI1 (AID 2282945); details: HepG2, Attagene cis-factorial reporter mRNA, GLI element; actives raise or lower the signal
# How it was run: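 Bidirectional curve fits relative to DMSO, using reporter mRNA levels from RT-PCR plus capillary electrophoresis. Cells were HepG2 transiently carrying cis-regulated reporter constructs, harvested 24 h after dosing.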
# [2] = target: Bile acid receptor (Homo sapiens) (UniProt Q96RI1); test: ATG_IR1_CIS: Attagene CIS-FACTORIAL HepG2 Assay for human Nuclear Receptor Subfamily 1 Group H Member 4 (NR1H4), IR1 submotif (AID 2282946); details: IR1 reporter transcription, actives raise or lower the signal
# How it was run: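 Cells (human HepG2) carry transiently transfected cis-promoter reporter transcription units. Compounds are incubated 24 h, total RNA is reverse-transcribed and amplified, and labelled fragments are resolved by capillary electrophoresis. Curves use DMSO as baseline.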
# [3] = ATG_GRE_CIS: Attagene CIS-FACTORIAL HepG2 Assay for human Glucocorticoid Response Elements (GRE) (AID 2282947); details: HepG2 GRE cis-reporter, Attagene multiplex mRNA; actives raise or lower the signal
# How it was run: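 Assay uses human hepatoma HepG2 cells transfected with cis-promoter reporter units, exposed 24 h. mRNA from reporters detected by RT-PCR plus capillary electrophoresis; DMSO serves as negative control and baseline.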
# [4] = ATG_ISRE_CIS: Attagene CIS-FACTORIAL HepG2 Assay for human Interferon Regulatory Factor 1 (IRF1) binding to an Interferon-Stimulated Response Element (ISRE) (AID 2282948); details: HepG2 ISRE cis-reporter (Attagene), mRNA transcription readout; actives raise or lower the signal
# How it was run: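 HepG2 cells transiently transfected with multiplexed cis-promoter reporter units; after 24 h compound exposure, reporter mRNA quantified by RT-PCR, FAM labelling, HpaI digestion and capillary electrophoresis. Bidirectional fit versus DMSO baseline.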
# [5] = ATG_M_06_CIS: Attagene CIS-FACTORIAL HepG2 Assay for M06 Transcription Factor (Internal Marker) (AID 2282950); details: HepG2 Attagene CIS-FACTORIAL M06 internal marker reporter; actives raise or lower the signal
# How it was run: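 Fluorescence-labelled RT-PCR products from cis-promoter reporter units, cut with HpaI and resolved by capillary electrophoresis, give the signal. Cells are human HepG2, dosed for 24 h. Serves as background control, fitted relative to DMSO.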
# [6] = target: Hepatocyte nuclear factor 6 (Homo sapiens) (UniProt Q9UBC0); test: ATG_HNF6_CIS: Attagene CIS-FACTORIAL HepG2 Assay for human Hepatocyte Nuclear Factor 6 (HNF6) (AID 2282952); details: HepG2 Attagene cis-factorial HNF6 reporter transcription; actives raise or lower the signal
# How it was run: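 HepG2 cells transiently transfected with cis-element-driven multiple reporter transcription units, dosed 24 h; reporter mRNA quantified by RT-PCR, FAM primer extension, HpaI digestion and capillary electrophoresis; bidirectional fit versus DMSO baseline.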
# [7] = target: Heat shock factor protein 1 (Homo sapiens) (UniProt Q00613); test: ATG_HSE_CIS: Attagene CIS-FACTORIAL HepG2 Assay for human Heat Shock Transcription Factor 1 (HSE) (AID 2282953); details: HepG2 HSE cis-reporter, Attagene RNA transcription; actives raise or lower the signal
# How it was run: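 After a 24 h incubation with test chemical, transfected HepG2 cells were harvested for RNA; reporter transcripts were measured by RT-PCR and capillary electrophoresis. Values reflect gain or loss of signal relative to DMSO.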
# [8] = ATG_MRE_CIS: Attagene CIS-FACTORIAL HepG2 Assay for human Metal Responsive Element (MRE) (AID 2282954); details: HepG2 MRE cis-reporter transcription, Attagene multiplex; actives raise or lower the signal
# How it was run: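 After a 24 h chemical exposure, transiently transfected HepG2 cells yield RNA whose reporter sequences are amplified, FAM-labelled and sized by capillary electrophoresis. Curves are fitted bidirectionally relative to DMSO.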
# [9] = target: Paired box protein Pax-6 (Homo sapiens) (UniProt P26367); test: ATG_Pax6_CIS: Attagene CIS-FACTORIAL HepG2 Assay for human Paired Box 6 (PAX6) (AID 2282956); details: HepG2 CIS-FACTORIAL PAX6 reporter transcription, RNA readout; actives raise or lower the signal
# How it was run: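 HepG2 cells transiently transfected with multiplexed cis-promoter reporter units (endogenous TF activity) were dosed for 24 h. Reporter mRNA was quantified by RT-PCR, 6-FAM labeling, HpaI digestion and capillary electrophoresis; bidirectional fitting versus DMSO baseline.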
# [10] = ATG_PXRE_CIS: Attagene CIS-FACTORIAL HepG2 Assay for human Pregnane X Receptor Element (PXRE) (AID 2282957); details: HepG2 Attagene CIS-FACTORIAL PXRE reporter, mRNA; actives raise or lower the signal
# How it was run: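 HepG2 cells transiently transfected with cis-regulated multiple reporter transcription units; endogenous factor activity measured as reporter mRNA 24 h after dosing. RT-PCR, fluorescent primer extension, HpaI digestion, capillary electrophoresis; bidirectional fit versus DMSO baseline.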
# [11] = ATG_PPRE_CIS: Attagene CIS-FACTORIAL HepG2 Assay for human Peroxisome Proliferator-activated Response Element (PPRE) (AID 2282958); details: HepG2 PPRE cis-element reporter, Attagene transcription factor profiling; actives raise or lower the signal
# How it was run: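 PPRE activity in HepG2: transient cis-reporter transfection, 24 h compound incubation, reporter mRNA by RT-PCR and CE fluorescence; gain/loss fitted against DMSO.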
# [12] = ATG_RORE_CIS: Attagene CIS-FACTORIAL HepG2 Assay for human RAR-related Orphan Receptor Element (RORE) (AID 2282959); details: HepG2 Attagene cis-factorial RORE reporter, mRNA; actives raise or lower the signal
# How it was run: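 A 24-hour exposure of transfected HepG2 hepatoma cells precedes RNA isolation and reporter RT-PCR. Labeled products are digested with HpaI and resolved by capillary electrophoresis, with gain or loss of signal scored relative to DMSO.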
# [13] = ATG_Sox_CIS: Attagene CIS-FACTORIAL HepG2 Assay for human SRY-box transcription factor (SOX) (AID 2282960); details: HepG2 Attagene cis-factorial SOX reporter, mRNA; actives raise or lower the signal
# How it was run: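 HepG2, cis reporter units, 24 h exposure. Reporter mRNA: RT-PCR → FAM labelling → HpaI → CE fluorescence. Bidirectional fit vs DMSO.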
# [14] = target: Transcription factor Sp1 (Homo sapiens) (UniProt P08047); test: ATG_Sp1_CIS: Attagene CIS-FACTORIAL HepG2 Assay for human Specificity Protein 1 (Sp1) (AID 2282961); details: HepG2 Sp1 cis-reporter transcription, actives raise or lower the signal
# How it was run: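 Liver-derived HepG2 cells, cis-element reporter library, 24 h treatment; RNA isolated, cDNA amplified with reporter-specific primers, FAM-labeled fragments sized on capillary analyzer. DMSO baseline, bidirectional curve fit.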
# [15] = ATG_SREBP_CIS: Attagene CIS-FACTORIAL HepG2 Assay for human Sterol Regulatory Element Binding (SREBP) (AID 2282962); details: HepG2 Attagene cis-factorial SREBP reporter, mRNA; actives raise or lower the signal
# How it was run: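 HepG2 cells transiently transfected with multiplexed cis-element reporter units report endogenous transcription factor activity. After 24 h of chemical exposure, reporter mRNA was quantified by RT-PCR, 6-FAM labelling, HpaI digestion and capillary electrophoresis; bidirectional fits used DMSO as baseline.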
# [16] = target: Signal transducer and activator of transcription 3 (Homo sapiens) (UniProt P40763); test: ATG_STAT3_CIS: Attagene CIS-FACTORIAL HepG2 Assay for human Signal Transducer and Activator of Transcription 3 (STAT3) (AID 2282963); details: HepG2, Attagene cis-factorial STAT3 reporter transcription; actives raise or lower the signal
# How it was run: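 After a 24 h compound incubation, total RNA from MRTU-transfected HepG2 cells was converted to cDNA and reporter sequences PCR-amplified, labelled and profiled by capillary electrophoresis. Gain and loss of signal were referenced to DMSO.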
# [17] = ATG_TA_CIS: Attagene CIS-FACTORIAL HepG2 Assay for human TA Basal Promoter (AID 2282964); details: HepG2 Attagene CIS-factorial TA basal promoter reporter; actives raise or lower the signal
# How it was run: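 Multiplexed mRNA reporter assay, HepG2, 24 h. Reporter cDNA amplified, 6-FAM primer-extended, HpaI-cut, CE-sized; DMSO = negative control and baseline.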
# [18] = target: Hypoxia-inducible factor 1-alpha (Homo sapiens) (UniProt Q16665); test: ATG_HIF1a_CIS: Attagene CIS-FACTORIAL HepG2 Assay for human Hypoxia Inducible Factor 1 (HIF1A) (AID 2282951); details: HepG2 Attagene cis-factorial HIF1a reporter transcription; actives raise or lower the signal
# How it was run: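 After 24 h chemical exposure of reporter-transfected HepG2 cells, reporter cDNA was PCR-amplified, labelled by 6-FAM primer extension (2 min 95 C, 20 s 68 C, 10 min 72 C), HpaI-cut (2 h, 37 C) and analysed by CE.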
# Chain of Heat shock factor protein 1 (Homo sapiens) (Q00613 whole entry, looked up): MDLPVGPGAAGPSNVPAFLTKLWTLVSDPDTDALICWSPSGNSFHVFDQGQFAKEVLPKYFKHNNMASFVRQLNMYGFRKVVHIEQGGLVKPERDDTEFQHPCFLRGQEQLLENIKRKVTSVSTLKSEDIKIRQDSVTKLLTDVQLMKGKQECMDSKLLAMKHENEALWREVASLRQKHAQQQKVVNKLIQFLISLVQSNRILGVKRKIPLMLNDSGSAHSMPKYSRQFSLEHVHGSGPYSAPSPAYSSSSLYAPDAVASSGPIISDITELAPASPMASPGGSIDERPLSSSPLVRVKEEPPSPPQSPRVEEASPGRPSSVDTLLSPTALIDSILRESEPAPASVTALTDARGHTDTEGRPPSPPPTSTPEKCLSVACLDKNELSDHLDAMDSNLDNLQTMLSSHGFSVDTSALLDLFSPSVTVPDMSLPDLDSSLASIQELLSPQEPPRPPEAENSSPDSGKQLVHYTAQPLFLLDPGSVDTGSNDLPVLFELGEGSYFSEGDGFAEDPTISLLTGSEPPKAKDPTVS
# Chain of Paired box protein Pax-6 (Homo sapiens) (P26367 whole entry, looked up): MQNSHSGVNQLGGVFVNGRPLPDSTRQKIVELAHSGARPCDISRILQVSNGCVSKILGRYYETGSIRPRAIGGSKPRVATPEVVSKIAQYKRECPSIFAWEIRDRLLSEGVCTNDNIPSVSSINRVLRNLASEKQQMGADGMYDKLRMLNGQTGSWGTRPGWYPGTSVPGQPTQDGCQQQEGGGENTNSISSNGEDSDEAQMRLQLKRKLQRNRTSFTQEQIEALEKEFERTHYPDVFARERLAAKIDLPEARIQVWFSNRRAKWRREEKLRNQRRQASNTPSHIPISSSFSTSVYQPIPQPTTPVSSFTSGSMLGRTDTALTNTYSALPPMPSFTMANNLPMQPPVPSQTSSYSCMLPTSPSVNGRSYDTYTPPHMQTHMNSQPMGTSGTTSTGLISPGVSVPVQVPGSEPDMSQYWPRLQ
# Chain of Transcription factor Sp1 (Homo sapiens) (P08047 whole entry, looked up, the tested form may be a part): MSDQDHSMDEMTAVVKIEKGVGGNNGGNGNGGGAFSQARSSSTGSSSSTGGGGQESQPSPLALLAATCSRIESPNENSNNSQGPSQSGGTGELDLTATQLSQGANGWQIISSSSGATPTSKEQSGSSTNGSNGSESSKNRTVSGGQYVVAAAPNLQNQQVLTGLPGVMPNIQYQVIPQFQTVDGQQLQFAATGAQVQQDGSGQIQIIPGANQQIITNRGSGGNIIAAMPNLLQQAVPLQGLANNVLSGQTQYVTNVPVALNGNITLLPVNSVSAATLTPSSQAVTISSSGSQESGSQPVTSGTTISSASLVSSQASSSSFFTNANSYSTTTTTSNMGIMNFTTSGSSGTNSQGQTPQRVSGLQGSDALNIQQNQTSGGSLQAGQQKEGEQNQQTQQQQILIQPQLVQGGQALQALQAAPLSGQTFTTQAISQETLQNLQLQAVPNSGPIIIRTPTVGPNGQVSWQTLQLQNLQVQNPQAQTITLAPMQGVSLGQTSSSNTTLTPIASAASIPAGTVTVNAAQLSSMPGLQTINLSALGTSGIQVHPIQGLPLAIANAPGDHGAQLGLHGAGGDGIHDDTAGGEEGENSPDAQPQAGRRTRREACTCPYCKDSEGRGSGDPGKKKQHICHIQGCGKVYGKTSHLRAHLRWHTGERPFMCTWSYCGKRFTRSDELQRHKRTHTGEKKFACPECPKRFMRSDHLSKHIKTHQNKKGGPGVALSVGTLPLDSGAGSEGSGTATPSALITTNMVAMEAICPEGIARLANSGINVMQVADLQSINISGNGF
# Chain of Signal transducer and activator of transcription 3 (Homo sapiens) (P40763 whole entry, looked up): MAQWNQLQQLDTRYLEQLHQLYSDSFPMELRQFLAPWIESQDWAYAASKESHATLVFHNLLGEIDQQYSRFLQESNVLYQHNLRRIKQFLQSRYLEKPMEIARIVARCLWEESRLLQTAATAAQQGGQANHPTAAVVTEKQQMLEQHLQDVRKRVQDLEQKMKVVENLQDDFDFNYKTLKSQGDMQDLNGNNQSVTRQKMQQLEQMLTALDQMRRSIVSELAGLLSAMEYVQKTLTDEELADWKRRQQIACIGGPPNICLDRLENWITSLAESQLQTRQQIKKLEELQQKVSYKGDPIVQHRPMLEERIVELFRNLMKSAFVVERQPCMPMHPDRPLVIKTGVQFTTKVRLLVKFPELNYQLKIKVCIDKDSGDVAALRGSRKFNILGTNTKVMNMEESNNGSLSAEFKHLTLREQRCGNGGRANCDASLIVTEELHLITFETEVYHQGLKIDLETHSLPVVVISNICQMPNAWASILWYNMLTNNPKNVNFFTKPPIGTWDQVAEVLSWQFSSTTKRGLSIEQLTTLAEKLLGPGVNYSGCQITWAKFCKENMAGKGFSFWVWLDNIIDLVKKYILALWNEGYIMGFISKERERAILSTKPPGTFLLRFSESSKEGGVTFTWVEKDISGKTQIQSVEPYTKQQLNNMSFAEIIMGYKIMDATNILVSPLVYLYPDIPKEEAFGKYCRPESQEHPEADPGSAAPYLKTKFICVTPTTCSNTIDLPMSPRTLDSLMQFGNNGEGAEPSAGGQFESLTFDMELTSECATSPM
# Chain of Hepatocyte nuclear factor 6 (Homo sapiens) (Q9UBC0 whole entry, looked up): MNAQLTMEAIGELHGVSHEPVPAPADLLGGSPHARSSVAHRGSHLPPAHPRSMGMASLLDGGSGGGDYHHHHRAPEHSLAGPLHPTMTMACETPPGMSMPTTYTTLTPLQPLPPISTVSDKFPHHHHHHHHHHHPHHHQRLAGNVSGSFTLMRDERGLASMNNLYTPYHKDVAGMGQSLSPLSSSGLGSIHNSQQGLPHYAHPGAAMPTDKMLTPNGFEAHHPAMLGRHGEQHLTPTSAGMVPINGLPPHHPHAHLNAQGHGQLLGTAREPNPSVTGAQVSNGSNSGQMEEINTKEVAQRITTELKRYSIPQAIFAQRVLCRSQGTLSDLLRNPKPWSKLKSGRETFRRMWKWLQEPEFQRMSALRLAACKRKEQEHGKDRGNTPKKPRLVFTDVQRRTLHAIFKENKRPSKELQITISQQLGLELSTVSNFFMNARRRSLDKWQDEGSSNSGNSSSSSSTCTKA
# Chain of Bile acid receptor (Homo sapiens) (Q96RI1 whole entry, looked up, the tested form may be a part): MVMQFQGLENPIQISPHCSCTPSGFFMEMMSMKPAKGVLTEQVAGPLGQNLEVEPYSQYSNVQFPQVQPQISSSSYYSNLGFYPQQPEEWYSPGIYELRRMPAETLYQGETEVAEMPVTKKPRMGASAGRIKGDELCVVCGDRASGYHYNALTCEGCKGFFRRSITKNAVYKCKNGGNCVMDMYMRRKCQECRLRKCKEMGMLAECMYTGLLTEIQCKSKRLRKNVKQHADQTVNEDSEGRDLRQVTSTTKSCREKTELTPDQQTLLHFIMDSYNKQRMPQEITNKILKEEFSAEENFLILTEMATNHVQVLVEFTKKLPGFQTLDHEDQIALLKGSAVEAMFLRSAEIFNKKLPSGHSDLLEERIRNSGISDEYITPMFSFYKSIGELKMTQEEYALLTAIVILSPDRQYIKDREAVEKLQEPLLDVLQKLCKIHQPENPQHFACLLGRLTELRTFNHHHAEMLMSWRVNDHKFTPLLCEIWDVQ
# Chain of Hypoxia-inducible factor 1-alpha (Homo sapiens) (Q16665 whole entry, looked up): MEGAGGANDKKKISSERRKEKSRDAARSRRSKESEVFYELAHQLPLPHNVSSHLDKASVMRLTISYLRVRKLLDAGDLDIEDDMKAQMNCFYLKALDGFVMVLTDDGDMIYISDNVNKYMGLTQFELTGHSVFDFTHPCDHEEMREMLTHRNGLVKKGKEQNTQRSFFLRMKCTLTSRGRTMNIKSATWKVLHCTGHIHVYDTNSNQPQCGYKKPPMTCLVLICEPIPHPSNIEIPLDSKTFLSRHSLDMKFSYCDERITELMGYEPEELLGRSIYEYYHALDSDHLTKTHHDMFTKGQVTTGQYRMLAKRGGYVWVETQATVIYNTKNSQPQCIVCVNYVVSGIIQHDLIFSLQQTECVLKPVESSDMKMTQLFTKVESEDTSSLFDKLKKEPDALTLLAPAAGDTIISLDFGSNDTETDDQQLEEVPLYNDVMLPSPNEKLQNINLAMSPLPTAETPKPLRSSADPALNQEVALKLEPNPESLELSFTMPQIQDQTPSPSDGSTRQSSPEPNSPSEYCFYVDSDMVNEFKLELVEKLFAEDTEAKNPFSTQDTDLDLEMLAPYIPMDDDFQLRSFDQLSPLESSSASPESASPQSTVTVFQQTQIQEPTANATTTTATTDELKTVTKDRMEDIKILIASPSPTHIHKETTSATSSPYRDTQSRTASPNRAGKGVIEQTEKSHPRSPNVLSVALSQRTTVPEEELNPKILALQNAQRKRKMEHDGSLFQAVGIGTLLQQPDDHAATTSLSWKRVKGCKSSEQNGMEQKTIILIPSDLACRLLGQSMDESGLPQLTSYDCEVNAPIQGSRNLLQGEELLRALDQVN
smiles,measurement,setting,value
CCCCC[C@H](O)CC(=O)CCc1ccc(O)c(OC)c1,outcome,[1],inactive
same,AC50,[2],149 µM (active)
same,outcome,[3],inactive
same,outcome,[4],inactive
same,outcome,[5],inactive
same,outcome,[6],inactive
same,outcome,[7],inactive
same,outcome,[8],inactive
same,outcome,[9],inactive
same,AC50,[10],18.1 µM (active)
same,outcome,[11],inactive
same,outcome,[12],inactive
same,outcome,[13],inactive
same,AC50,[14],166 µM (active)
same,outcome,[15],inactive
same,outcome,[16],inactive
same,outcome,[17],inactive
CCCCOCCO,outcome,[1],inactive
same,outcome,[2],inactive
same,outcome,[3],inactive
same,outcome,[4],inactive
same,outcome,[5],inactive
same,outcome,[6],inactive
same,outcome,[7],inactive
same,outcome,[8],inactive
same,outcome,[9],inactive
same,outcome,[10],inactive
same,outcome,[11],inactive
same,outcome,[12],inactive
same,outcome,[13],inactive
same,outcome,[14],inactive
same,outcome,[15],inactive
same,outcome,[16],inactive
same,outcome,[17],inactive
CCCCC(CC)COC(=O)CCCCC(=O)OCc1ccccc1 (configuration not stated),outcome,[1],inactive
same,outcome,[2],inactive
same,outcome,[3],inactive
same,outcome,[4],inactive
same,outcome,[5],inactive
same,outcome,[6],inactive
same,outcome,[7],inactive
same,outcome,[8],inactive
same,outcome,[9],inactive
same,AC50,[10],12.4 µM (active)
same,outcome,[11],inactive
same,outcome,[12],inactive
same,outcome,[13],inactive
same,outcome,[14],inactive
same,outcome,[15],inactive
same,outcome,[16],inactive
same,outcome,[17],inactive
CN1CCN(c2ccccc2/C=C2\SCCN(c3ccc(Cl)c(Cl)c3)C2=O)CC1,outcome,[1],inactive
same,outcome,[2],inactive
same,outcome,[3],inactive
same,outcome,[4],inactive
same,outcome,[5],inactive
same,outcome,[18],inactive
same,outcome,[6],inactive
same,outcome,[7],inactive
same,outcome,[8],inactive
same,outcome,[9],inactive
same,AC50,[10],2.88 µM (active)
same,outcome,[11],inactive
same,outcome,[12],inactive
same,outcome,[13],inactive
same,outcome,[14],inactive
same,AC50,[15],5.37 µM (active)
same,outcome,[16],inactive
same,outcome,[17],inactive
O=[N+]([O-])c1ccc(O)cc1,outcome,[1],inactive
same,outcome,[4],inactive
same,outcome,[5],inactive
same,AC50,[18],151 µM (active)
same,outcome,[18],inactive
same,outcome,[6],inactive
same,outcome,[7],inactive
same,outcome,[8],inactive
same,outcome,[9],inactive
same,outcome,[10],inactive
same,outcome,[11],inactive
same,outcome,[13],inactive
same,outcome,[14],inactive
same,outcome,[15],inactive
same,outcome,[16],inactive
same,outcome,[17],inactive
CC(C)(C)c1cccc(C(C)(C)C)c1O,outcome,[1],inactive
same,outcome,[2],inactive
same,outcome,[3],inactive
same,AC50,[4],162 µM (active)
same,outcome,[5],inactive
same,outcome,[6],inactive
same,outcome,[7],inactive
same,AC50,[8],158 µM (active)
same,AC50,[9],162 µM (active)
same,outcome,[10],inactive
same,outcome,[11],inactive
same,outcome,[13],inactive
same,AC50,[14],165 µM (active)
same,outcome,[15],inactive
same,outcome,[16],inactive
same,outcome,[17],inactive
Cc1ccc(S(=O)(=O)O)c(C)c1,outcome,[1],inactive
same,outcome,[3],inactive
same,outcome,[4],inactive
same,outcome,[5],inactive
same,outcome,[6],inactive
same,outcome,[7],inactive
same,outcome,[8],inactive
same,outcome,[9],inactive
same,AC50,[10],27.3 µM (active)
same,outcome,[10],inactive
same,outcome,[11],inactive
same,outcome,[13],inactive
same,outcome,[14],inactive
same,outcome,[15],inactive
same,outcome,[16],inactive
same,outcome,[17],inactive
